The panel holds about 83,000 compounds, 20% with a hit somewhere; the sample as a whole holds those more often.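 Treatment: one concentration, 48 hours, 96-well format. Scoring: percent growth, with anything below 10 considered active.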 Values without a mark were called inactive. Calls of active or inactive are those of the source.
System: HL-60(TB) leukemia
Test: NCI-60 one-dose screen, 48 h (100 = growth as untreated, 0 = no growth, -100 = all killed)
Details: 10 µM unless noted

Q: For C#C[C@]1(O)CC[C@H]2[C@@H]3CC=C4c5sc(-c6ccccc6)nc5CC[C@]4(C)[C@H]3CC[C@@]21C, which growth is on record?
A: 74.2%

Q: With OCC1OC(n2ccc3c(NO)ncnc32)C(O)C1O (stereo not drawn) as the molecule, how does the growth read?
A: -35.1% (active)

Q: Which growth does the source give for OC(c1cc2cc(Cl)c(Cl)cc2c2cc(C(F)(F)F)ccc12)C1CCCCN1 (stereo not drawn) here?
A: -21% (active)

Q: CC(C)(C#N)Nc1ccccc1 was tested. Which growth did it give?
A: 105%

Q: COc1ccc(-c2ccc(-c3ccc(C(=N)N)o3)o2)cc1 was tested. Which growth did it give?
A: -46.2% (active)

Q: With Cc1cc(C)on1 as the molecule, how does the growth read?
A: 76.3%

Q: With O=C(/C=C/C12c3ccccc3C(c3ccccc31)C1C(=O)N(c3ccc(Cl)cc3)C(=O)C12)c1ccccn1 (stereo not drawn) as the molecule, how does the growth read?
A: -19.4% (active)

Q: Cc1ccc(C(CN(C)C)C(=O)c2ccccc2)cc1 (stereo not drawn) was tested. Which growth did it give?
A: -31.3% (active)

Q: Which growth does the source give for CO[C@H]1/C=C/O[C@@]2(C)Oc3c(C)c(O)c4c(c3C2=O)C(=O)C(/C=N/N(c2ccccc2)c2ccccc2)=C(NC(=O)/C(C)=C\C=C\[C@H](C)[C@H](O)[C@@H](C)[C@@H](O)[C@@H](C)[C@H](OC(C)=O)[C@@H]1C)C4=O here?
A: -12.5% (active)

Q: Which growth does the source give for COc1ccc(-c2nc(N/N=C/c3cccc(O)c3)nc(N3CCOCC3)c2C#N)cc1 here?
A: 49.2%

Q: How did the growth turn out when Clc1ccc(CN2COc3c(ccc4cccnc34)C2)cc1Cl was run?
A: -63.5% (active)

Q: How did the growth turn out when CCCCCCCCCCCCCCCCCC(=O)[O][Sn]([CH2]CCC)([CH2]CCC)[CH2]CCC was run?
A: -18.5% (active)

Q: How did the growth turn out when COc1ccccc1/C=N\NC(=S)Nc1ccc(F)cc1 was run?
A: 94.5%

Q: How did the growth turn out when CCCCC(C=O)(C=C=C(C)C)CC (stereo not drawn) was run?
A: 104%

Q: For O=C(Nc1cccc([N+](=O)[O-])c1)NN1CCCCCC1, which growth is on record?
A: 112%

Q: Which growth does the source give for COc1ccc(-c2cc(-c3cccnc3)nc3sc4c(=O)[nH]c(-c5ccc(Cl)cc5)nc4c23)cc1OC here?
A: 90.3%

Q: How did the growth turn out when Clc1cn2cc(-c3ccc(Cl)c(Cl)c3Cl)nc2s1 was run?
A: 85.3%

Q: For CNCc1cccc2c1OCCOCCOCCC(C)S(=O)(=O)c1ccc(cc1)-c1cnc(N)c(n1)C(=O)N2 (stereo not drawn), which growth is on record?
A: -34.8% (active)

Q: With Cn1ccnc1C(=O)/C=C/c1ccc(CC(=O)Nc2ccc(S(F)(F)(F)(F)F)cc2)cc1 as the molecule, how does the growth read?
A: -11.5% (active)

Q: With C(=C(\C1=NCCN1)n1ccc2ccccc21)/c1ccccc1 as the molecule, how does the growth read?
A: 96.8%

Q: Cc1ccc(-c2nc([P+](c3ccccc3)(c3ccccc3)c3ccccc3)c(S(=O)(=O)c3ccc(C)cc3)o2)cc1 was tested. Which growth did it give?
A: -14.4% (active)

Q: Which growth does the source give for N=C1C(c2nc3ccccc3s2)=C(O)CN1c1cc(Cl)cc(Cl)c1 here?
A: 35.5%

Q: Cc1ccc(S(=O)(=O)N2CCc3ccc(O)c4c3C2Cc2cc(Cl)ccc2-4)cc1 (stereo not drawn) was tested. Which growth did it give?
A: 85.3%

Source: PubChem BioAssay (NCI)
